# Assay outcomes from PubChem BioAssay.
# RGS4 inh = blocks human RGS4-accelerated GTP hydrolysis; P49798; Transcreener GDP fluorescence polarization, RGS4-accelerated GTP hydrolysis; Potency, µM (titrated, usually from 114 µM), actives largely listed as inhibitors; hit rate 0.039% among 390,000; further: nearly all actives have a fitted effect of over 75% in size
# Target sequence (P49798 whole entry, looked up): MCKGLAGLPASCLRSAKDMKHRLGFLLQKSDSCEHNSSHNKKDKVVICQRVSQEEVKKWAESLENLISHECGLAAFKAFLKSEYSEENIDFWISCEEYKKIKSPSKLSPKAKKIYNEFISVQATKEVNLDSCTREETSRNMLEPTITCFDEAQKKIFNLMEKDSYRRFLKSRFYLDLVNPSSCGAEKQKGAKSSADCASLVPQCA
#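 MLSMR compounds (23 nl, pin-transferred) preincubated 10 min at room temperature with a 500nM (2x) first reagent, then RGS4 at 900nM (2x) plus Transcreener GDP mix added; fluorescence polarization (620/688 nm) read before and after 90 min at 30 °C.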
# KAT2A inh = blocks human GCN5L2 histone acetyltransferase | Q92830 | GCN5L2 HAT assay, ThioGlo1 CoA-SH fluorescence | Potency, µM (titrated, usually from 58.9 µM), usual class: inhibitors | hit rate 0.21% among 390,000
#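 Fluorescence readout, Ex340nm/Em540nm: ThioGlo1 (50uM final) reacts with free CoA thiol released as 20nM GCN5L2 acetylates H3(1-25) peptide (75uM) using acetyl-CoA (70uM). Compound and enzyme sat 15 min beforehand; 20 min room-temperature reaction.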
# GLP-1R agonist = activates the human GLP-1 receptor | Potency, µM (titrated, usually from 45.6 µM), usual class: activators | HEK293 GLP-1R CRE-luciferase, luminescence, 4-6 h; cells express a hypersensitive GLP-1R form | P43220 | AID 624172 | hit rate 0.007% among 380,000
# Target sequence (P43220 whole entry, looked up): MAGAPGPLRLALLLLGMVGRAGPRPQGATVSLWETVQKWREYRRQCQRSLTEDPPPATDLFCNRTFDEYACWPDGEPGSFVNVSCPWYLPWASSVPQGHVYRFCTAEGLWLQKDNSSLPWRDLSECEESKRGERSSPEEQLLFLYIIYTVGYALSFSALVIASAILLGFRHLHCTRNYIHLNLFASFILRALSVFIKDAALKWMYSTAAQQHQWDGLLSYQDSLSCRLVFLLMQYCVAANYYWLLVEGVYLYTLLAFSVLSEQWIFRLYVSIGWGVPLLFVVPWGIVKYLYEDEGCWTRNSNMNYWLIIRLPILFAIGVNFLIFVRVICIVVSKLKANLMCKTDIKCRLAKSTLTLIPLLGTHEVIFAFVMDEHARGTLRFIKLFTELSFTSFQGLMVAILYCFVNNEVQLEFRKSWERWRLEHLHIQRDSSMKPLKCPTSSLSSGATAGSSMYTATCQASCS
# PTHR1 ag = PTHR1 (human) receptor agonism; Q03431; HEK293 GP2 PTHR1 cells, GloSensor cAMP luminescence, 1 h; Potency, µM (titrated, usually from 115 µM), usual class: activators; hit rate 0.075% among 410,000; AID 743266; further: nearly all actives have a fitted effect of over 55% in size
#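 HEK-293-derived GP2 cells expressing PTHR1 and a GloSensor cAMP reporter, 3,000/well, plated overnight, given luciferin plus IBMX (each 0.5 mM as added) for 1 h at 37 °C, then compound for 1 h at 37 °C. Luminescence was read after 15 min at room temperature.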
# GLP-1R inv ag = acts as inverse agonist at human GLP-1 receptor. P43220. HEK293 GLP-1R CRE-luciferase, luminescence, 24 h; GLP-1R form is constitutively active. Potency, µM (top dose mostly 38.3 µM), most hits filed as inhibitors. hit rate 1.6% among 410,000. AID 624417; further: nearly all actives have a fitted effect of over 55% in size
#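 Constitutively active GLP-1R drives a cAMP-responsive luciferase in stably transfected HEK293 cells; test compounds are added after overnight (12 h) attachment and left 24 hr, and signal loss in luminescence marks inhibition.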
# HEK293 tox = cytotoxicity counter-screen for GLP-1 receptor inverse agonists; HEK293 cAMP-luciferase reporter cells, luminescence, 24 h; hit rate 0.13% among 410,000; Potency, µM (doses to about 38.3 µM), usual class: inhibitors;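 further: loss of luciferase light is scored as toxicity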
#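 Luminescence readout: signal drop marks cytotoxicity. Plated cells grew 12 h at 37 °C, 5% CO2, received 23 nL compound for 24 h, then got luciferase reagent, read after 12 min at RT.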
# Hits are given with their value; - = inactive; ? = inconclusive; . = no result given; [ ] = remark or other dose. Most compounds without a hit are left out; they make up all but 1.8% or so of the library. The call rests on the fitted dose curve; in most records, active means well fitted curve in the direction sought with a large enough effect; inconclusive means small, poorly fitted or top-dose-only effect, or another doubt; inactive means no such curve, though single readings can be large; an effect the other way counts as inactive or inconclusive.
SMILES,RGS4 inh,KAT2A inh,GLP-1R agonist,PTHR1 ag,GLP-1R inv ag,HEK293 tox
COc1ccccc1CN1CCCC2(CCN(C(=O)Oc3ccccc3)CC2)C1,.,-,.,.,.,.
CCN1CCN(Cc2ccc(NC(=O)c3ccc(C)c(NC(=O)C(=O)c4c[nH]c5ccccc45)c3)cc2C(F)(F)F)CC1,?,-,-,-,5.6µM,?
CC1CCN(C(=O)N2c3ccccc3Sc3ccccc32)CC1,-,-,-,-,2µM,-
CCOC(=O)C(O)(c1ccc(N(C)C(=O)COc2ccccc2)cc1)C(F)(F)F (stereo not given),-,.,-,-,-,-
C[C@]12CC[C@@H]3c4cc(O)c(O)cc4CC[C@H]3[C@@H]1CC[C@@H]2O,-,-,-,-,?,-
CN(C)c1nc(OCCNC(=O)COc2ccc(Cl)cc2Cl)nc(N2CCCCC2)n1,-,-,-,-,-,-
CCC1CC2CC3c4[nH]c5ccc(OC)cc5c4CCN(C2)C13 (stereo not given),.,.,-,.,.,.
CCN(CC)C(=O)C(C(=O)c1cccc([N+](=O)[O-])c1)n1cc(Cl)ccc1=O (stereo not given),-,-,-,-,-,-
CCn1nc(-c2ccccc2)nc2c(=O)n(C)c(=O)nc1-2,-,?,-,-,5µM,?
O=C1OC(c2ccc(O)c(S(=O)(=O)O)c2)(c2ccc(O)c(S(=O)(=O)O)c2)c2c(Br)c(Br)c(Br)c(Br)c21,.,28µM,-,.,.,.
O=C(NCC1=C(c2cccc3ccccc23)C[C@@H]2CC[C@H]1N2Cc1ccco1)c1ccc([N+](=O)[O-])cc1,.,.,-,-,3.5µM,-
CCCN1C[C@H](C)N([C@H](c2ccc(C(=O)N(CC)CC)cc2)c2cccc(OC)c2)C[C@H]1C,-,-,.,.,.,.
CC(C)(C)c1ccc(C(=O)C2CCCN(C3CCC3)C2)cc1 (stereo not given),-,-,-,-,10µM,-
NC(N)=NCCCCCCCCCCN=C(N)N,-,-,.,.,.,.
Cc1ccc(-c2nnc(N3CCN(c4ccccn4)CC3)c3ccccc23)cc1,-,-,-,-,8.9µM,11µM
Oc1ccc2c3c1O[C@H]1[C@@H](O)C=CC4[C@@H](C2)NCC[C@@]341 (stereo not given in full),.,.,-,.,.,.
O=c1c2cc(NC(=S)NCCCN3CCC(Cc4ccccc4)CC3)ccc2nc2n1CCCCC2,-,-,-,-,2.2µM,?
CCC1CSC(=Nc2ccc(C)cc2)N1C(=O)CN1C(=O)NC2(CCCC2)C1=O (stereo not given),-,?,-,-,?,?
CCOP(=O)(OCC)c1nc(-c2ccc(Br)cc2)oc1N1CCCCC1,-,-,-,-,8.9µM,-
C[C@]12CC[C@@H]3c4ccc(OC(=O)N(CCCl)CCCl)cc4CC[C@H]3[C@@H]1CC[C@@H]2O,.,13µM,-,.,.,.
CCNC(C)Cc1ccc2c(c1)OCO2 (stereo not given),.,.,-,.,.,.
Cc1ccccc1C(c1ncccc1C)N(C)C(=O)C1CCN(CCOc2ccc(Cl)cc2Cl)CC1 (stereo not given),.,.,-,-,?,10µM
CCCCC/C=C\C/C=C\C/C=C\C/C=C\CCCC(=O)NCCc1ccc(O)c(O)c1,.,18µM,.,.,.,.
CN(C)CC(C(=O)Cc1ccccc1)c1ccccc1 (stereo not given),?,.,-,-,5µM,?
CCCCC/C=C\C/C=C\C/C=C\C/C=C\CCCC(=O)NCCO,-,-,.,.,.,.
SMILES,RGS4 inh,KAT2A inh,GLP-1R agonist,PTHR1 ag,GLP-1R inv ag,HEK293 tox
CCCCC/C=C\C/C=C\C/C=C\C/C=C\CCCC(=O)NCC(=O)O,?,6.3µM,-[4.24 µM],.,.,.
COc1cccc(CN2CCc3nc(N4CCN(c5ncccn5)CC4)ncc3C2)c1,-,-,.,-,?,-
CC(Nc1cc(C)cc(C)c1)=[N+](C)CCNS(=O)(=O)c1ccc(Cl)cc1,-,?,-,-,?,-
O=C(NCCCN1CC1)Nc1cccc2ccccc12,-,.,-,-,-,-
CC[C@]1(O)CC[C@H]2[C@@H]3CCC4=CCCC[C@@H]4[C@H]3CC[C@@]21C,.,-,-,.,.,.
CC1=Nc2cc(C(=O)NCCc3ccc(Cl)cc3)ccc2Sc2ccc(C)cc21,-,-,.,-,?,?
CS(=O)(=O)c1ccc(C(=O)C2C(=O)CCCC2=O)c([N+](=O)[O-])c1,.,.,-,.,.,.
CN(C)C(=O)O/N=C(\N)COc1ccc(C(C)(C)C)cc1,-,-,-,-,?,3.2µM
CS(=O)(=O)c1ccc(C2=C(CNC(=O)c3ccc([N+](=O)[O-])cc3)[C@H]3CC[C@@H](C2)N3CCOc2ccccc2)cc1,.,.,-,-,10µM,?
CC(C)CCOP(=O)(c1ccc(N(C)C)cc1)C(O)c1ccc(Cl)cc1Cl (stereo not given),-,-,-,-,6.3µM,?
COc1cccc(C(=O)Oc2c(Sc3ccc(C)cc3)c(C)nn2C(C)(C)C)c1OC,-,-,.,-,3.2µM,?
C[C@]12CC[C@@H](O)CC1=CCC1C2CC[C@@]2(C)C1CC[C@@H]2N (stereo not given in full),-,-,-,-,11µM,-
CC1CCC(C(C)C)C(OC(=O)Cn2c(-c3ccccc3)[n+](C)c3ccccc32)C1 (stereo not given),-,-,-,-,?,8.9µM
Cc1ccc(-n2c(SCC(=O)Nc3cccc(S(N)(=O)=O)c3)nc3ccccc32)cc1,-,-,-,-,-,?
[Hg+][c]1ccccc1,.,0.45µM,-,.,.,.
O=C(OCc1cc(=O)n2nc(C3CC3)sc2n1)c1ccc(NC(=O)c2ccccc2Cl)cc1,-,-,.,-,-,-
CC(C)(C)c1ccc(C(=O)C2CCCN(Cc3ccon3)C2)cc1 (stereo not given),-,-,-,-,?,-
CCN1CCN(c2ccc(NC(=O)c3ccc4c(c3)[nH]c(=O)n4Cc3ccc(OC)cc3)cc2)CC1,-,-,-,-,?,?
CCOC(=O)c1c(C=O)c2ccccc2n1Cc1ccccc1,-,-,-,-,10µM,-
O=Cc1c(C(=O)O)n(Cc2ccccc2F)c2ccccc12,-,-,-,-,-,-
CCCCC/C=C\C/C=C\C/C=C\C/C=C\CCCC(=O)NCc1ccoc1,.,14µM,.,.,.,.
C[C@]12CC[C@H](N)CC1=CCC1C2CC[C@@]2(C)C1CC[C@@H]2O (stereo not given in full),-,-,-,-,?,?
CCCCC/C=C\C/C=C\C/C=C\C/C=C\CCCC(=O)NCCCC(=O)O,.,14µM,.,.,.,.
